Screens as filed in PubChem BioAssay.
Rows were chosen to be rich in hits. Some 9.6% of all compounds tested hit in one or more screens of this group.
PostGolgi ctrl = yeast control strain growth, post-Golgi counter-screen. efflux-deficient yeast background strain, growth absorbance A615, 16 h. 98,000 tested, 5% active. inhibition, % at 10 µM. AID 738
DAT uptake mod = changed human dopamine transporter uptake under cocaine IC80; LLC-PK1 hDAT cells, [14C]-dopamine uptake with cocaine IC80; actives deviate in either direction; B-score at 10 µM; 110,000 tested, 1.3% active; AID 449768;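 active means Z score or B-score, a plate-position-corrected score, falls beyond the plate's 99.7% confidence bounds, in either direction; inactive means both scores lie inside the 99.7% bounds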;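 further: scored against the spread of the other compound wells on the same plate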
PLAP act = activators of human placental alkaline phosphatase; P05187; purified PLAP enzyme, luminescent substrate read-out; hits give high values; activation fold at 20 µM; 96,000 tested, 1.2% active; AID 696; in the data active means activation fold above about 2
Target sequence (P05187 whole entry, looked up): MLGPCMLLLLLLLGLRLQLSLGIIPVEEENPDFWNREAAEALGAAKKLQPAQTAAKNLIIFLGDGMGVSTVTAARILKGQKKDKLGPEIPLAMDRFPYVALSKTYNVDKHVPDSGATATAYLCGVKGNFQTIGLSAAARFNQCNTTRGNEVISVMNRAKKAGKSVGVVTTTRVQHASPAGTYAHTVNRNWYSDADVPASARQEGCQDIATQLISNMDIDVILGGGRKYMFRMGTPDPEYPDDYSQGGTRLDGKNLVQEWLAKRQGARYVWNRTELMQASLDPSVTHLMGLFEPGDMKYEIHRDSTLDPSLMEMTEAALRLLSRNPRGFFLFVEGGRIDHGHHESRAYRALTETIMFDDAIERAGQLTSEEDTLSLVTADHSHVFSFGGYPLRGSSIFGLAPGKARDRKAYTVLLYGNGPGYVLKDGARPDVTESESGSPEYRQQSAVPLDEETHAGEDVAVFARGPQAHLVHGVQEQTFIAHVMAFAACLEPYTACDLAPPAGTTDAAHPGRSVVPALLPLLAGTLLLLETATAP
Cav32 inh = human Cav3.2 channel inhibition, primary screen; AID 449739; 100,000 tested, 4% active; B-score at 10 µM; O95180; Cav3.2-expressing cells, Fluo-4 calcium fluorescence FDSS; hits give low values;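 active means single-dose well whose peak fluorescence ratio is a statistical outlier from its plate by either plate-standardised score or position-corrected B-score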
PostGolgi yeast = growth inhibition of a yeast mutant, post-Golgi transport screen; post-Golgi transport phenotypic cell assay; inhibition, % at 10 µM; 98,000 tested, 0.9% active; AID 739;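 further: yeast cells grown in 1536-well plates; yeast grown about 18 h at 30C before absorbance read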
* hit, by the source's call; / = no result given. Unless noted, no stated cut-off is given here; in the data, active means inhibition above about 30%; inactive means the rest.

SMILES	PostGolgi ctrl	DAT uptake mod	PLAP act	Cav32 inh	PostGolgi yeast
CCOC(=O)N1CCN(Cc2nc3c(c(=O)n(C)c(=O)n3C)n2CCC(C)C)CC1	-7.2	0.514	1.5	2.09	3.4
O=C1Nc2cc(Cl)ccc2Nc2cscc21	/	-0.709	/	-2.08	/
Cc1ccc(S(=O)(=O)Nc2ccccc2-c2ccccc2)cc1	25.5	0.0114	0.9	-5.75*	7.8
O=C(CN1CCN(Cc2ccccc2)C1=O)NCc1ccc(Cl)cc1	-10.6	0.768	0.7	-0.541	24.1
CC(=O)n1cc(C2C(=O)CCCC2=O)c2ccccc21	2.5	1.43	0.9	0.545	5.8
CCc1nc(SCC(=O)Nc2ccnc3ccccc23)n[nH]1	-7.7	0.727	1.2	0.175	-7.5
CCOC(=O)CSc1nnc(Cc2ccccc2)n1-c1ccc(C)cc1	/	0.134	/	-2.79	/
N#Cc1nc(COc2ccccc2)oc1N1CCCCC1	2.6	0.00977	1	-5.96*	5.4
CCOc1ccc(S(=O)(=O)NCCC(=O)OC(C)C(=O)N2CCc3ccccc32)cc1 (stereo not given)	5.5	1.1	1.5	-4.62*	2.6
COC(=O)c1cccc2c1-c1ccccc1/C2=N/O	47.4*	/	1.4	/	-8.7
COc1cc(/C=N/n2c(SC)nnc(C(C)(C)C)c2=O)ccc1O	-3.0	-0.817	0.9	0.706	-8.6
O=C(CC1(O)C(=O)N(Cc2ccccc2Cl)c2ccccc21)c1ccco1 (stereo not given)	33.9*	0.203	0.8	-2.68	-2.6
NC(=O)C1CCN(c2ncnc3c(-c4ccccc4)nsc23)CC1	26.0	-7.19*	0.9	0.84	-6.1
COc1ccc(CCNC(=O)c2ccc(NS(=O)(=O)c3c(C)noc3C)cc2)cc1OC	-1.1	-0.927	1.1	0.685	3.9
Cc1ccc(-c2cc(=O)[nH]c3ccccc23)cc1	/	0.533	/	0.157	/
CN(Cc1ccco1)C(=O)C1CCC(=O)N1Cc1ccc(F)cc1 (stereo not given)	17.3	-0.399	1	-0.156	11.9
COc1ccc(OC)c(N(CC(N)=O)S(=O)(=O)c2ccc(OC)c(OC)c2)c1	6.8	0.804	0.9	-0.453	22.7
CCN(CC)S(=O)(=O)c1cccc(-c2nnc(SCCCC(=O)c3ccccc3)o2)c1	7.7	1.95	1.3	-5.3*	-1.5
CCCCN(C)C(=O)CSc1nc(NCc2ccc(OC)cc2)c2ccccc2n1	2.3	2.47*	1.5	-1.48	6.1
Cc1cccc(C)c1NC(=O)CNc1ccccc1	37.4*	0.451	1.2	-1.15	2.9
CCN(Cc1ccccc1)C(c1ccc(C(F)(F)F)cc1)c1nnnn1C(C)(C)C (stereo not given)	/	-1.94	/	-4.35*	/
CCNc1c2c3c(cccc3n(C)c1=O)C(=O)c1ccccc1-2	11.4	0.384	0.9	-9.16*	6.5
CC1CCCCC1NC(=O)COC(=O)c1ccccc1NC(=O)c1ccco1 (stereo not given)	7.4	-0.475	1	-1.72	2.4
O=C(CSc1nc2ccccc2[nH]1)N1CCN(S(=O)(=O)c2ccc(Cl)cc2)CC1	-3.0	1.06	2*	-2.48	-6.2
O=C1C=C(c2cc3ccccc3s2)CCC1	/	-0.0199	/	-0.84	/
SMILES	PostGolgi ctrl	DAT uptake mod	PLAP act	Cav32 inh	PostGolgi yeast
CC(C)c1ccc(C(C(=O)NC(C)(C)C)N(C(=O)CNC(=O)c2ccco2)c2cccnc2)cc1 (stereo not given)	/	0.816	/	0.361	/
Cc1ccc(NC(=S)NCC2CCCO2)cc1 (stereo not given)	5.7	-0.341	1	0.601	-5.2
Cc1cc(NC(=O)CCC(=O)N(Cc2cccs2)C(C(=O)NC2CCCC2)c2ccccc2)no1 (stereo not given)	/	0.0888	/	-8.73*	/
Nc1nc(CSc2ccccn2)nc(Nc2ccccc2)n1	4.7	1.45	0.8	0.121	21.3
CC(=O)NCCc1nc2ccccc2n1Cc1ccccc1	26.2	0.425	1.5	-0.859	6.4
O=C1c2ccccc2NC(c2ccc(Cl)cc2Cl)N1O (stereo not given)	11.4	0.496	1	-0.0861	3.3
Cn1c(=O)c(NCCc2ccccc2)c2c3c(cccc31)C(=O)c1ccccc1-2	48.0*	2.1	0.9	-10.5*	0.0
CCN(Cc1ccccc1)C(=O)CCc1nc(-c2ccc(C)cc2)no1	42.2*	0.0155	1.7	-7.5*	-3.9
O=c1[nH]c2ccccc2n2c(-c3ccncc3)nnc12	0.1	0.9	1	0.669	-3.1
O=C(Nc1ccc2c(c1)OCO2)N1CCN(c2ncc(C(F)(F)F)cc2Cl)CC1	-2.5	-0.224	1	-6.62*	7.7
Cc1ccc(-c2noc(CCC(=O)NCCN3CCc4ccccc4C3)n2)cc1	-0.9	0.214	1.5	-7.06*	-6.4
Cc1cc(C)c(NC(=O)/C(=C/c2ccco2)c2ccccc2)c(C)c1	23.8	0.101	1.3	-2.74	-0.2
CCN1/C(=C(\O)c2ccccc2)C(=O)c2ccccc2S1(=O)=O	22.7	-0.409	1	-3.84*	11.0
CC(C)(C)OC(=O)N1CCC[C@H]1c1nnc(SCc2ccccc2Cl)o1	10.7	-0.109	1.8	/	9.2
CC(C)C[C@@H]1NC(=O)[C@H](CO)NC(=O)c2cc([N+](=O)[O-])cc(I)c2OCC[C@@H](C(N)=O)NC1=O	/	-0.115	/	-0.00174	/
O=C(CCC(=O)OCC(=O)c1ccc(Br)cc1)NC1CCCCC1	37.0*	-0.00513	0.9	-0.882	-3.6
CCOc1ccc(/C=N/NC(=O)Cc2csc(Nc3cccc(C(F)(F)F)c3)n2)c(OCC)c1	3.6	1.01	1.2	-0.642	11.9
O=C(CSc1nn(-c2ccccc2)c(=S)s1)Nn1cnnc1	34.7*	0.189	1.1	-0.596	-6.9
O=C(c1ccc2c(=O)n3c(nc2c1)CCCCC3)N1CCN(C(c2ccccc2)c2ccccc2)CC1	12.8	-4.15*	1.6	-4.82*	-7.5
Cn1nnnc1SCCNCc1ccc(Cl)cc1	0.0	-0.647	1	0.157	-1.0
O=C(CSc1c[nH]c2ccccc12)N1CCCc2ccccc21	31.4*	-0.775	1.3	-4.5	5.1
CC1CCN(C(=O)/C(=C/c2ccccc2Cl)c2ccccc2)CC1	19.2	-0.33	1.2	-9.06*	1.4
Cc1cc(NC(=O)CSc2c(C)[nH]c3ccccc23)no1	30.2*	-1.52	1.2	-5.62*	-16.9
C/C(=N\NC(=O)CSCc1ccc(Cl)cc1)c1ccc2c(c1)OCCO2	31.4*	-2.14	0.9	-3.92	2.5
COc1ccc(-c2nnc(SC(C)C(=O)NCc3ccc4c(c3)OCO4)n2Cc2ccco2)cc1 (stereo not given)	11.8	0.359	1.6	-5.27*	0.0
COc1ccc(-n2cnnc2SCc2ncc(-c3ccccc3)o2)cc1	12.8	0.659	0.9	-1.9	-3.3
CCn1cnc2c1c(=O)n(Cc1csc(-c3ccccc3)n1)c(=O)n2Cc1ccccc1	47.6*	0.0746	1.5	-3.79	-1.8
CCNc1nc(CC)nc2c1oc1ccccc12	5.3	-0.498	/	-0.00541	-11.9
